Among the data in PubChem BioAssay AID1508600 (Functional Genomics Laboratory (NCATS/FGL), 2020) are z-score values, retold here.

Screen size: about 53,000 sequences; about 3,700 (7%) were called active. This is one part of a sample in which actives are shown more often than they occur. Unmarked numbers belong to inactive results.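 How the source made its calls: active means gene knockdowns whose robust z-score for IL-1 alpha signal is at least 2 or at most -2, so actives lie on both sides; inactive means the rest.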

A short description of the experiment: Components of the Cytosolic LPS Sensing Pathway: Gene Identification via Genome-wide siRNA Screen. Particulars: RAW264.7 macrophages, IL-1a HTRF, actives lie on both sides, screened at 100 nM (by protocol), cells primed 5 h with Pam3CSK4 first. From the text: Non-canonical inflammasome activation by cytosolic LPS is a critical component of the host response to Gram-negative bacterial infection, however we lack a comprehensive understanding of the cellular processes that control this pathway. Here we describe a genome-wide siRNA screen to identify genes regulating the mouse macrophage IL-1 alpha response to cytosolic LPS.
RAW264.7 cells were maintained in complete DMEM media, comprising DMEM with 4.5 g/L glucose, 10% FBS (Gemini Bio-Products, West Sacramento, CA), 2 mM Glutamine (Lonza) and 20 mM HEPES (Lonza), hereafter complete DMEM.
The RNAi screen was conducted in 384-well format using the Ambion Silencer Mouse Genome siRNA Library (#4391425), which consists of three unique, nonoverlapping, nonpooled siRNAs for each of 17,000 gene targets. siRNA reagents ([…]) were stamped into 384-well white flat-bottom microplates (Corning, 3570) using a Velocity11 VPrep liquid handling system (Agilent) integrated into a BioCel robotic platform (Agilent) in columns 1-22, leaving columns 23-24 empty for negative (Ambion, Negative control #1) and positive (mouse Casp4) controls, respectively. The median value of each plate's negative control column was used to normalize sample wells, and the positive control was used to assess transfection efficiency and assay performance.
Lipofectamine RNAiMAX Transfection Reagent ([…]; Invitrogen) was added in […] serum-free, antibiotic-free media to plate wells using a Thermo Scientific Matrix WellMate and Microplate Stacker. Plates were incubated for 45 min at room temperature to allow for the sufficient formation of siRNA-lipid complexes. Cells were seeded at a density of 1x10^4 cells per well in 20 microL media containing 20% (vol/vol) FBS without antibiotics. The final concentration of siRNA in each well was 100 nM. Cells were cultured for 48h at 37 degrees C in 5% CO2 before addition of […] of TLR ligand Pam3CSK4 for 5 hours. The medium was then removed, replaced with […] growth media and cell were transfected with […] of LipidA and TransIT-TKO (Mirus) for 24 hour. At the end of the LipidA treatment, […] of supernatant was transferred to a 384 Greiner Bio-one non-binding low volume plate and […] of IL-1a HTRF reagent (Cisbio, 62MIL1APEH) was added and incubated at room temperature overnight. The plates were read on an EnVision plate reader (PerkinElmer). Cell viability was measured by adding 20ul Cell Titer Glo to the original plate and running a luminescence read on the EnVision. The quantified IL-1a signal for each siRNA gene-targeted well was divided by the median of the negative control wells and multiplied by 100 to achieve a negative control normalized value for each well/siRNA. This normalized value was then used to generate a robust z-score by first taking the log of each value and then by subtracting the median and dividing by the […].
Background: In TR-FRET formats the signal depends on donor and acceptor labels being close together.
On to GGUCCCAGUCAUUAUCCACTT against Gdap1l1, for which the z-score was 2.43 (active).
On to CAGCAUGAUGAUGGAGACCTT against Sox1, for which the z-score was 0.708.
Turning to GGACUCCAACCACACUAUCTT against Rab4b, the z-score is 0.847.
As to GCUCCUAAUGAAAUGGUUUTT against Kif2a, the z-score is 1.41.
Take GGAACCGCUGAUGCUUAAGTT against Ctsl: the z-score was -0.726.
Turning to GCUAUGCAAAUGGUGUCAATT against Fcnb, the z-score was -0.147.
Next, GGUAAAACAGGUAUGUCGCTT against Ramac: 0.48; GCACCCUAGAGGUAAAAGATT against Taf12: -2.95 (active); GGACGCAAGUACAAAUUUATT against Tnxb: 1.13.
On to CCAACCUAAACAAUGCAUUTT against Actn4, for which the z-score was -0.431.
Take GCCGAGUGAAUGAAAGGACTT against Ppp1r32: the z-score is -0.758.
Turning to GGCCUUUAUUCAGAUGUCATT against Zscan12, the z-score was -2.79 (active).
Next, CCAAUAGUUGUGGACAUGATT against Crisp1: 1.82; GGAAAUAUUGAUGCUGCUGTT against Ttc39a: 1.09.
Turning to GGUUACCAUGUGAAGCAGGTT against Tnfrsf14, the z-score is -0.461.
With GGUUUCCUGAAGUUUUCAATT against Gnaz, the z-score is 3.08 (active).
Next, GACUCCCAGCUGGCUAUGATT against Ifna9: 0.583.
Next, GGUGAUAAAGCCAAGCAAATT against Vps4b: -0.48.
GGUGGAGCAGAUGAAGAACTT against Hspbp1: the z-score is 0.447.
The result for GGUGGUAAAUCGAAUUGUUTT against Tmem185b reads -0.171; that for GCUGUUACUCAGCAGAGAGTT against Bach2, -1.02.
Take “GGACUAUUUGCUGAUGGACTT against Trpc6”: the z-score is 2.74 (active).
As to GCAUUAUACCUGUCAAGUUTT against Klk1b1, the z-score was 0.608.
Next, GGAAAAUGUUUUACCAAUGTT against Rspry1: -0.102; GCCAUUCUAAGCUGCCAAATT against Mcat: -0.000938.
Regarding GGUAAUGAAGGAACUGGAUTT against S100a1, the z-score is 0.0105.
The result for GGCUUUAACAUCAAAGCAATT against Mgarp reads 0.0459; that for CCCUAAUAGGUCAAUAAAGTT against Vmn1r71, -0.0066.
The result for GGAUGGUCUUAGGAUUACGTT against Fgf15 reads 2.04 (active); that for GGAGAUCAACAGGAUUUUGTT against Gna15, -1.35.
Next, GGGUACCUCGUGGUACAUUTT against Rapgef3: 0.352.
With GGAGAAGGCAACUUCUGUUTT against Zfp641, the z-score was 0.19.
Consider GGUGACAGGUCAGAAAGUCTT against Tor1aip2, for which the z-score was -2.78 (active).
Next, GCCAUUCUAACUCUGCCUCTT against Olfr639: 0.232.
Next, GGAGCAUUCAAAUUACAUCTT against Ccni: 4.62 (active); GGAAAGAGUCAUGGAAAUATT against Supt16: 0.55; GGUGGCAAAGUGGUGAUCCTT against Fabp7: 2.05 (active).
GCGACCAGGACCGCGUCAATT against Sox3: the z-score was -1.07.
As to CCUCUGCGCAAUUUAGAGATT against Npb, the z-score is 1.1.
For the sequence GGACCAAGGAUGUUCGCUUTT against Cnr2, the z-score was 1.14.
As to CCAGAUCAUCGUGCAGAAUTT against E4f1, the z-score was 0.557.
Regarding GGAACAAAAACUGGUGCGCTT against Emilin2, the z-score was 2.07 (active).
Next, GGACAGAUUCGACAAAGAGTT against Olfr1535: -0.193; CCUAUGGUAGAAAAAUACUTT against Fundc1: -0.252; GGAUUUGUUCAAAUAACAGTT against Lsm14a: -0.664.
With GGCCUAUAAGUUGGACUCCTT against Sstr5, the z-score is -0.897.
Next, GGAUCAUUCUGUGAACAAGTT against Ly6h: 1.52; GGCAUGAUUAUUGUGUUUGTT against Abcb11: 0.41.
For the sequence GGACCUGAGAGACUCUUUGTT against Ip6k2, the z-score is -3 (active).
As for GGAUCAAAUUACAGAUCUUTT against Eef1e1, the z-score is 1.81.
Consider GCACCUAAUGAUCACAGUGTT against Nrip3, for which the z-score was 0.393.
The result for GCCUGUUCGGGAAUCUUACTT against Olfr297 reads 2.42 (active); that for GGGUAAACUGUGGAGAAAUTT against Fam214b, -0.833.
In the case of GCAUGCGCCCUAAAGGAAATT against Zmynd15, the z-score is 0.687.
Next, GGGCGAACAGGACAAUUAUTT against Med22: -0.421.
For the sequence GGUGCAGAAGCUCAAGUUCTT against Cpne2, the z-score was 2.44 (active).
Turning to GGGAUUGUAUGAGUGCACATT against Coa4, the z-score was 0.657.
The result for “GGAGUUUCCAUCACGAAGATT against Bmp4” reads 0.574.
Take GGCUAAGGAAUGUCAAUAATT against Dnajc5g: the z-score was 0.0787.
For GGCCAGGAGAAGAAGAUACTT against Tet2, the z-score is -0.261.
Next, GCAUGUAGUAUGGUAACACTT against Akr1b7: -1.78; GGUCAAGAGGGAAAACUUUTT against Ctps: 0.0558; GGAUCACAUGAAAGGAUUATT against Dclre1c: -0.242.
With GGCUAAUACAUAAAGUAGUTT against 4930515G01Rik, the z-score is 0.452.
In the case of GCGGAGGAUAGAGCAAAUUTT against Upf3b, the z-score is -0.0448.
Regarding “GGUGAUUUAUUCAGUUCAATT against Lmbrd2”, the z-score is -1.13.
The result for GGUCUGUGAGGAACAAAAGTT against Ccnd2 reads -2.26 (active); that for GGUCCCAACGAAGAAACCATT against Cd55, 0.475; that for GGUUGAUAAAGGAGCCAUCTT against Mcts1, 1.02.
Next, CCCAUCUUUGCAACAUAUCTT against Scgb2b20: -1.43.
The result for CCGUAUGUAACCAUCAAAGTT against Ncf1 reads 0.281; that for CGCCGCAGUAUUAAUGGCUTT against Nxph4, 0.225.
Take GCUCCAUGAAUGUCCAACATT against Sphkap: the z-score is -2.41 (active).
The result for GGCUGUUUGGCUUGUUUAATT against Golga7 reads 1.82; that for GCUUACCUGCUGUCUUAAUTT against F630003A18Rik, 0.42.
With GGCUGUGUAUUACUGCGCUTT against Vpreb2, the z-score is -0.236.
With CCGACACAAGAUGCUCAGUTT against Tmem9, the z-score is -2.3 (active).
On to GGGACACCUUCCGUAACUATT against Gcdh, for which the z-score was -0.832.
For GGACGGCAAAUUUGGUUUCTT against Mmp9, the z-score was 1.28.
Turning to CCACCUACGUCAACACUAATT against Kcnh6, the z-score is -1.8.
With GGACUUAGUACCUGAUAACTT against Rtraf, the z-score was 0.838.
On to GGUUCUCUAACAGAACUUUTT against Zc3h6, for which the z-score was 0.768.
In the case of GGCACAUCACUGCUUACCUTT against Rce1, the z-score was -1.73.
With GCCUCCAACUGAACAAAUUTT against Tnfrsf14, the z-score is 0.0618.
For GGAAAAACUGCUAGAUCUATT against As3mt, the z-score was 1.49.
Take CGGAUUAGUAUAAAUGUAGTT against Prss16: the z-score is -0.109.
The result for GCCUCUUAUUUGGUUACGATT against Best3 reads 0.605; that for GGUUAUUAUGACCAAGAAATT against Sf3b1, -2.71 (active).
Consider GCUCAGAGACAAGCAACUGTT against Kcnk7, for which the z-score was 0.247.
As for CCUAUUGUAGCAAGUUACATT against H3c7, the z-score was 1.15.
In the case of GGGUCUCUAUGGAAUCAAUTT against Ldha, the z-score is 2.83 (active).
Take GCCUGUUCUCAAGACUGACTT against Sema4a: the z-score was 2.06 (active).
With GGUAUAUUGCCAUAUGUAATT against Olfr731, the z-score was -0.174.
For GGAAUUUGUGACCAACUAUTT against Rbm4b, the z-score is 1.07.
Next, CCUUCCAACUCUUCUCCUCTT against H2-T3: 0.915; GGAAUCUGCUGAGGUUUAUTT against Cidea: 4.08 (active).
In the case of GGCUCAACGGCUUAGGGAATT against B3gat3, the z-score was 1.42.
With GCUAACUUGCUCAUGCAAATT against Txlnb, the z-score is -0.00758.
For the sequence GGAUAUGUGUUCAUCCUGUTT against Lrrc18, the z-score was 0.0347.
With GGGAGCUACGUUCAGAAGUTT against Gckr, the z-score was 1.63.
As to “GGUACACAUGAGACAAUAUTT against Whamm”, the z-score was -2.18 (active).
As for GCAUUCAUCAAAUUUACAGTT against Prrg4, the z-score is -0.67.
Turning to GGUGUUGAACAAAUUAACUTT against Pprc1, the z-score is 0.508.
Turning to GGUACUGUCGGUAUCCCACTT against Gcc1, the z-score is -1.62.
On to GAAUAGAAGGGAAGAAAGUTT against Crb3, for which the z-score was -2.08 (active).
Turning to GGAGUAAAUUGAGAAACCATT against Acsm5, the z-score is -0.149.
Next, GGCUUUGGACUGUAUGACCTT against Ccdc159: -0.923.
Next, “CCAUACCGAUCAAAUUCCCTT against Pfn2”: -0.596.
